# Measurements published in the supplement of paper PMC7366291.
# Structures can show the parent of a compound that is named as a salt. ± gives the standard deviation of the averaged measurements.
# Tested on: Danio rerio Tg(wt1b:EGFP) embryo, pronephros
# Experiment: pronephric angle neck segment to proximal convoluted tubule (mean of left and right), fold change vs DMSO control; higher = larger pronephric angle
# Conditions: 25 µM; exposure: 24-48 hpf
# Summary of the method: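 From 24 to 48 hpf, at 28.5°C, dechorionated Tg(wt1b:EGFP) zebrafish embryos sat in HEPES-buffered E3 with 0.003% PTU carrying 25 μM compound and 0.5% DMSO. Their pronephroi were imaged dorsally in 96-well plates filled with agarose, using 470 nm light and 10 z-slices. A Fiji macro measured distances and angles between 16 reference points that were set manually on maximum projections, and any value more than 2 SD from its feature mean was excluded. Features are expressed as fold change relative to the mean of DMSO-treated embryos imaged on the same day.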
row,SMILES,pronephric angle neck segment
1,CN1[C@@H]2CC[C@H]1C[C@@H](OC1c3ccccc3CCc3ccccc31)C2 [Deptropine citrate],0.939 ± 0.061
2,CN1[C@@H]2CC[C@H]1C[C@@H](OC(=O)[C@H](CO)c1ccccc1)C2 [Hyoscyamine (L)],0.999 ± 0.012
3,CC(C)C[C@H](CN)CC(=O)O [Pregabalin],1.03 ± 0.03
4,CC(=O)[C@H]1CC[C@H]2[C@@H]3CC[C@H]4C[C@H](O)CC[C@]4(C)[C@H]3C(=O)C[C@]12C [Alfaxalone],1.02 ± 0.027
5,CC(=O)NC1CCSC1=O (racemic) [N-Acetyl-DL-homocysteine Thiolactone],1 ± 0.066
6,CNC(=O)Oc1ccc2c(c1)[C@]1(C)CCN(C)[C@@H]1N2C [Eserine hemisulfate salt],0.981 ± 0.013
7,CC[C@@H](CO)NC(=O)[C@@H]1C=C2c3cccc4[nH]cc(c34)C[C@H]2N(C)C1 [Methylergometrine maleate],1.05 ± 0.031
8,C[N+]1(C)CCCC(OC(=O)C(O)(c2ccccc2)c2ccccc2)C1 (stereo not drawn) [Mepenzolate bromide],1 ± 0.054
9,"CN1CCC2(C)c3cc(O)ccc3N(C)C12 (single isomer, unassigned; (-)) [(-)-Eseroline fumarate salt]",1.02 ± 0.043
10,CC(C)(C)NCC(O)c1cc(Cl)c(N)c(Cl)c1 (stereo not drawn) [Clenbuterol hydrochloride],1 ± 0.067
11,C=CCC1(CC(C)C)C(=O)NC(=O)NC1=O [Butalbital],1.01 ± 0.11
12,CC(C)(N)Cc1ccccc1 [Phentermine hydrochloride],0.979 ± 0.031
13,Oc1ccc2c3c1O[C@H]1[C@@H](O)CC[C@@]4(O)[C@@H](C2)N(CC2CCC2)CC[C@]314 [Nalbuphine hydrochloride],1.04 ± 0.0056
